# Reference: PubChem BioAssay AID1210 (NMMLSC, 2008)
# The source made the active and inactive calls.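 How the source made its calls: active means blocks over 70% of labeled estradiol binding at 10 µM, or over a set limit at 100 nM; inactive means the rest.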
# Target: Estrogen receptor beta (Homo sapiens) (UniProt Q92731)
# Assay: ERbeta ligand binders by competition, primary screen, cell-based, Cos7 ERbeta-GFP, flow cytometry (AID 1210);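 further: 0% = DMSO vehicle wells and 100% = complete loss of labeled estradiol signal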
# Conditions: fluorescent estrogen binding, at 10 µM, stronger effect = higher value
# Sequence of Estrogen receptor beta (Homo sapiens) (Q92731 whole entry, looked up): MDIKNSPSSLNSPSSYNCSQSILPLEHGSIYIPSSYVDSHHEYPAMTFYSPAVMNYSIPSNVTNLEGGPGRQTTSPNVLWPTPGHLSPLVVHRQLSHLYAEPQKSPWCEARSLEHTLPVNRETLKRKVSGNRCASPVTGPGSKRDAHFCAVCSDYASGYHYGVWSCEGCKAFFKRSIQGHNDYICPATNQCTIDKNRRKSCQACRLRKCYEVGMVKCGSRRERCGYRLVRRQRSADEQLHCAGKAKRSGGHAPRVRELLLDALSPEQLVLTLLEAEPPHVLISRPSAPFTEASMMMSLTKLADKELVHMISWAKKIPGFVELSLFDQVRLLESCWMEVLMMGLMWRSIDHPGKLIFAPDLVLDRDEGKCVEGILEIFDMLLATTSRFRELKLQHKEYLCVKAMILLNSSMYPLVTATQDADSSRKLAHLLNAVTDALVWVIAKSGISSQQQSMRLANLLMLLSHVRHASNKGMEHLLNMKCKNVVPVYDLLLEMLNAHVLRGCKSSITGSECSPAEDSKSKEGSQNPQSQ
row,Compound,inhibition
1,CCOC(=O)Cc1csc(NC(=O)Cc2cccs2)n1,25% (inactive)
2,CCOc1cc2c(c([N+](=O)[O-])c1)NC(c1ccc(Br)cc1)C1CC=CC21 (stereo not drawn),7% (inactive)
3,CSC(=O)CNC1(Cc2ccc(O)cc2)CCCCC1,87% (active)
4,Cc1ccn2c(NCc3ccc4c(c3)OCO4)c(-c3ccc(O)cc3)nc2c1,41% (inactive)
5,CC1(C)CC(=O)c2cn(-c3ccc(Cl)cc3)c(=N)c(C#N)c2C1,12% (inactive)
6,O=C(O)c1ccc2c(c1)C1C=CCC1C(c1cccc([N+](=O)[O-])c1)N2 (stereo not drawn),33% (inactive)
7,CC(C)C1CC(CCNCc2ccc3c(c2)OCO3)(c2ccccc2)CCO1 (stereo not drawn),45% (inactive)
8,NC(=O)c1ccsc1NC(=O)COC(=O)Cc1ccsc1,44% (inactive)
9,CC1=CC(C)C2(CO)COC(c3ccccc3O)C1C2C (stereo not drawn),66% (inactive)
10,O=C(Nc1ccc(O)cc1)C1CC=CCC1 (stereo not drawn),29% (inactive)
11,CC1CCN(Cc2c(O)ccc3c4c(c(=O)oc23)CCC4)CC1,21% (inactive)
12,CC1(C)Cc2[nH]c3ccccc3c2C(C)(C)N1,16% (inactive)
13,CC(Nc1ccc(N2CCNCC2)cc1[N+](=O)[O-])C12CC3CC(CC(C3)C1)C2 (stereo not drawn),15% (inactive)
14,CCCc1cc(=O)oc2c(C)c(OC3CCCCC3=O)ccc12 (stereo not drawn),19% (inactive)
15,CCc1cc2c3c(c(=O)oc2cc1OCC(=O)O)CCCC3,20% (inactive)
16,COc1ccc2[nH]c3c(c2c1)CCNC3C1CC=C(C)CC1 (stereo not drawn),22% (inactive)
17,CC(=O)OC1CC(C)(C)N(OC(=O)c2ccc(N)cc2)C(C)(C)C1,30% (inactive)
18,COc1ccc(NS(=O)(=O)c2ccc3c(c2)[C@H]2C=CC[C@H]2[C@@H](c2ccc(F)cc2)N3)cc1,20% (inactive)
19,CC(=O)Oc1ccc(C2Nc3c(C(=O)O)ccc([N+](=O)[O-])c3C3C=CCC32)cc1 (stereo not drawn),56% (inactive)

row,Compound,inhibition
1,Cc1ccc(-n2cc3c(c(C#N)c2=N)CC(C)(C)CC3=O)cc1,22% (inactive)
2,COC(=O)c1ccc(-c2n[nH]c(=O)c3ccccc23)cc1,32% (inactive)
3,CC1CCC2(C)c3[nH]c4ccccc4c3CCN2C1=O (stereo not drawn),7% (inactive)
4,COc1cc([N+](=O)[O-])cc2c1N[C@@H](c1ccc(C(=O)O)cc1)[C@H]1CC=C[C@@H]21,42% (inactive)
5,Cn1c(-c2ccc(N)cc2)nc2ccccc21,24% (inactive)
6,COC(=O)c1ccc2c(c1)C1C=CCC1C(c1cccc([N+](=O)[O-])c1)N2 (stereo not drawn),18% (inactive)
7,Cc1nc2cc(-c3ccsc3-n3c(C)ccc3C)[nH]n2c(=O)c1Cl,47% (inactive)
8,Cc1nn(-c2ccccc2)c2sc(C#N)c(N)c12,6% (inactive)
9,CC1(C)CC(=O)C=C(NC2CC(C)(C)NC(C)(C)C2)C1,2% (inactive)
10,Cc1ccc(-n2nnnc2SCC(=O)Nc2cccc(NC(=O)c3ccco3)c2)cc1C,56% (inactive)
11,O=C(NCc1ccco1)c1cc2cc3ccc(Cl)cc3nc2o1,14% (inactive)
12,COc1cc(C2CC(=O)Nc3c2ccc2ccccc32)cc(Cl)c1O (stereo not drawn),19% (inactive)
13,COc1ccc2[nH]c3c(c2c1)CCNC3=O,17% (inactive)
14,O=C(N/N=C/c1cccc(Oc2ccc([N+](=O)[O-])cc2[N+](=O)[O-])c1)c1cncc(Br)c1,46% (inactive)
15,Nc1ccc2nc(-c3cc(Cl)c(N)c(Cl)c3)[nH]c2c1,10% (inactive)
16,COc1cccc([C@@H]2Oc3ccc(OC)cc3C(=O)[C@H]2O)c1,32% (inactive)
17,Cc1c(O)ccc2c3c(c(=O)oc12)CCCC3,28% (inactive)
18,CC1(C)Cc2[nH]c(=O)c(C(=O)O)cc2CO1,43% (inactive)
19,Cc1cc(C(C)CO)cc(C(C)(C)C)c1O (stereo not drawn),19% (inactive)
